SMN2 splice up = increases expression of the SMN2 splice variant. HEK293 SMN2-luciferase splicing reporter, luminescence, 30-36 h. AID 1458. Potency, µM (series often up to 46.1 µM), for the others: top-dose activity change, positive = activation, actives largely listed as activators. 210,000 tested, 2.8% active; note: % of control where 0% means no effect; nearly all actives have a fitted effect of over 55% in size
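HEK293 cells carry an SMN2 minigene-luciferase reporter in which exon 7 inclusion puts luciferase in frame. Cells were seeded at 2000 cells/well, attached for 10-12 hours, then exposed to compounds for 30-36 hours at 37C before ONE-Glo luminescence.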
Rab9 promoter act = activates the Rab9 promoter; 320,000 tested, 2.8% active; Huh7 Rab9 promoter-luciferase reporter, luminescence, 24 h; Potency, µM (highest dose often 9.22 µM), without a hit: top-dose activation, negative = inhibition, hits mostly activators; note: % of control where 0% means no effect; nearly all actives have a fitted effect of over 60% in size
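Luciferase signal after 10 min detection reagent at ambient indicates Rab9 promoter upregulation; stably transfected Huh7 cells were treated 24 h with compound in DMSO at 37 °C, 5% CO2.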
NPC1 promoter act = activates the NPC1 promoter; 320,000 tested, 2.4% active; Huh7 NPC1 promoter luciferase reporter, 24 h; Potency, µM (highest dose often 9.22 µM), for the others: at the highest dose activation, usual class: activators; note: % of control where 0% means no effect; nearly all actives have a fitted effect of over 60% in size
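NPC1 promoter–luciferase Huh7 cells; 24 h compound; luminescence.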
p53 reactivation = mutant p53 re-activation in reporter cells | H1299 p53-A138V BP100-luciferase reporter, luminescence, 24 h | Potency, µM (titrated, usually from 92.2 µM), for the others: top-dose activity change, positive = activation, most hits filed as activators | 320,000 tested, 0.063% active; note: % of control where 0% means no effect; nearly all actives have a fitted effect of over 45% in size
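p53-null H1299 cells stably carrying temperature-sensitive p53-A138V and a BP100-luciferase reporter were pinned with compounds (4-point, 1:5 series) and held 24 hrs at 37 deg C. Luminescence was read 10 min after detection reagent.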
FLuc modulator = counter-screen for miR-21 project: firefly luciferase inhibitors or activators; 360,000 tested, 6.9% active; Potency, µM (series often up to 57.5 µM), inactives show at the top dose activity change, negative = inhibition, hits mostly inhibitors; purified FLuc, Km substrates, luminescence inhibition;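 note: plate controls were vehicle for no effect and reference inhibitor for full effect; nearly all actives have a fitted effect of over 55% in size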
Target sequence (P08659 whole entry, looked up): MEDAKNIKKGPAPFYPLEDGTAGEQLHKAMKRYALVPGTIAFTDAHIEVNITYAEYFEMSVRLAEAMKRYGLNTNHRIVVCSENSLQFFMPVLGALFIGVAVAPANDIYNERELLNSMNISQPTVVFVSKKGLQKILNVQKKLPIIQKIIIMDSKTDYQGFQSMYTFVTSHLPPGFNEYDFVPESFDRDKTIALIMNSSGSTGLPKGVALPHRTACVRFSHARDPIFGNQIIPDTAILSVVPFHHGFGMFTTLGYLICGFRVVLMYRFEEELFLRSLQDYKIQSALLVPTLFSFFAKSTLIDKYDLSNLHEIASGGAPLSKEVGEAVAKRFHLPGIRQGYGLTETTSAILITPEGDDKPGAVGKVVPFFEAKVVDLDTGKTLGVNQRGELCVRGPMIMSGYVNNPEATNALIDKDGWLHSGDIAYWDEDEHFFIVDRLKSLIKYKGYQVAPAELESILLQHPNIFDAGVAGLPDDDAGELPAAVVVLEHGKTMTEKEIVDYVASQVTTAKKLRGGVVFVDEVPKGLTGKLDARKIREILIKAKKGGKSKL
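Purified P. pyralis luciferase (10nM final) with 10uM D-luciferin and 10uM ATP (Km levels) in 50mM Tris acetate pH 7.5, 10mM Mg acetate, 0.01% Tween-20, 0.05% BSA; qHTS 6-point titration, ~60 µM downward; luminescence read.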
ELG1 genotox = induces genotoxicity in HEK293T cells with luciferase-tagged ELG1; HEK293T ELG1-luciferase reporter, luminescence, 16 h; 330,000 tested, 1.3% active; Potency, µM (doses to about 46 µM), for inactives: top-dose activity change, positive = activation, usual class: activators; note: % of control where 0% means no effect; nearly all actives have a fitted effect of over 60% in size
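Quantitative HTS format in 1536-well plates. HEK293T ELG1-luciferase reporter cells receive test compound and are incubated 16 hr at 37 °C, 5% CO2; ONE-Glo added, 30 min room temperature, then luminescence read.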
Active calls of the source: *; ? = inconclusive; / = not tested or not shown; [ ] = dose if it differs, or a comment. Shown are actives, neighbours in structure and some others; about 7.4% of the full set was active somewhere. Calls come from the whole dose curve; as a rule, active = well fitted curve in the direction sought with a large enough effect; inconclusive = small, poorly fitted or top-dose-only effect, or another doubt; inactive = no such curve, though single readings can be large; an effect the other way counts as inactive or inconclusive. Potency is the fitted concentration of half-maximal effect.

SMILES	SMN2 splice up	Rab9 promoter act	NPC1 promoter act	p53 reactivation	FLuc modulator	ELG1 genotox
CCCc1nn2c(C)c(-c3ccccc3)nc2s1	26.4%	/	/	/	1.51µM*	/
COC(=O)c1ccc(NC(=O)CC2C(=O)N(c3ccccc3)C(=O)N2C2CCCC2)cc1 (stereo not given)	/	/	/	/	1.9%	/
CC(=O)CCC1CC(c2ccc(Cl)cc2)=NO1 (stereo not given)	/	1.41µM*	1.12µM*	?	7.57µM*	?
c1ccc(CCc2nc3ccccc3[nH]2)cc1	/	?	?	2.6%	16.9µM*	?
COC(=O)C(C)Sc1nnc2cc(C)c3cc(C)cc(C)c3n12 (stereo not given)	/	/	/	/	-13.1%	/
O=C(Cn1cnc([N+](=O)[O-])n1)N/N=C/c1cc(Cl)ccc1O	29.4%	-15.9%	-10.0%	1.3%	1.5%	?
CSc1nc(N)nc2c1ncn2CC(=O)N[C@H](CO)Cc1c[nH]c2ccccc12	/	/	/	6.2%	/	2.9%
O=C(c1ccco1)N1N=C(c2cccs2)CC1c1cc([N+](=O)[O-])ccc1O (stereo not given)	/	-0.1%	11.2%	11.4%	16.9µM*	10.4%
CCOC(=O)Cn1nc(NC(=O)c2ccc3c(c2)OCO3)cc1C	/	-4.0%	-1.1%	-1.2%	?	15.3%
Cn1cc(C(=O)N/N=C/C(Br)=C/c2ccccc2)ccc1=O	4.3%[1.84 µM]	3.8%	1.1%	?	19µM*	12.1%
O=C(O)CCN1C(=O)/C(=C\c2ccncc2)SC1=S	-4.5%	-2.2%	-7.3%	-10.6%	-16.5%	8.0%
Cn1cc(CNC(=O)c2cc(-c3ccccc3)nc3ccc(Br)cc23)cn1	18.7%	1.7%	-0.1%	3.1%	5.36µM*	-1.5%
Clc1cccc(N/N=C/c2ccc(N3CCOCC3)s2)c1	-5.4%	20.7%	-0.8%	15.7%	9.53µM*	-9.4%
COc1cccc(/C=C2\SC(=S)N(CCCC(=O)N3CCCCC3CCO)C2=O)c1 (stereo not given)	/	-37.2%	-9.3%	-9.2%	?	-12.0%
CS(=O)(=O)c1ccc2nc(NC(=O)c3ccc(NS(=O)(=O)c4ccc(F)c(F)c4)cc3)sc2c1	/	-2.2%	8.3%	2.9%	?	-7.1%
Cc1sc2nc3n(c(=O)c2c1C)CCCCC3	18.4%	1.1%	-5.3%	22.8%	-5.5%	0.2%
Cc1nn(C)cc1/C=N/NC(=S)Nc1ccccc1	26.4%	2µM*	?	?	5.36µM*	17.1%
O=C(N/N=C/c1cc(Br)c(O)c(Br)c1O)c1ccc2c(c1)OCCO2	/	-35.6%	-31.1%	?	7.57µM*	?
C=CCn1c2ccccc2c(=O)c2cc(C#CC[C@@H](C)O)ccc21	/	?	3.16µM*	?	2.13µM*	?
O=C1/C(=C/c2ccccc2)CCCc2ccccc21	-9.7%	3.1%	-0.2%	13.3%	10.7µM*	?
CC(C)CSc1nsc(N)n1	19.7%	?	?	27.6%	?	16.4µM*
COc1ccc2oc(C(=O)NC(C)(C)C)c(C)c2c1	12.6µM*	3.98µM*	?	4.4%	15.1µM*	?
Cc1cccc(C)c1Nc1nnc(SC(C)C(=O)Nc2c(C)n(C)n(-c3ccccc3)c2=O)s1 (stereo not given)	2.9%	-4.8%	1.3%	-2.1%	1.9%	-0.4%
CCN(CC)S(=O)(=O)c1cc(C(=O)Nc2ccc(Cl)cn2)ccc1C	1.58µM*	1.58µM*	1.78µM*	?	2.39µM*	1.84µM*
N#Cc1ccccc1NC(=O)c1ccc(-c2ccccc2Cl)o1	?	?	3.98µM*	13.0%	?	?
SMILES	SMN2 splice up	Rab9 promoter act	NPC1 promoter act	p53 reactivation	FLuc modulator	ELG1 genotox
CC1CN(S(=O)(=O)c2cccc(C(=O)NCc3ccco3)c2)CC(C)O1 (stereo not given)	/	-5.3%	-4.7%	-9.1%	5.9%	1.1%
COc1cccc2cc(C(=O)Oc3ccccc3)c(=O)oc12	/	-2.3%	-3.2%	2.6%	12µM*	2.2%
COc1ccc(-c2cc(C(=O)N3CCCC3)no2)cc1OC	/	?	?	24.1%	?	?
Cc1ccc(-n2nc(-c3ccc(N)cc3)cc2N)cc1	11.2µM*	?	?	?	19µM*	?
COc1cccc(C(=O)N/N=C/C(Br)=C/c2ccccc2)c1	22.7%	13.3%	1.2%	?	10.7µM*	17.7%
Cc1ccccc1C(=O)Nc1ccc2oc(-c3ccc(Cl)c(Cl)c3)nc2c1	0.7%	/	/	/	3.2%	/
O=C(c1ccco1)N1CCC[C@@]2(CCN(c3cccc(-c4ccccc4)c3)C2)C1	-33.8%	/	/	/	/	/
CN(C)c1ccc(/C=N/NC(=O)c2ccccn2)cc1	/	0.126µM*	0.501µM*	-3.1%	1.69µM*	1.16µM*
COC(=O)c1ccccc1NC(=O)c1ccc2c(c1)CCN2S(=O)(=O)c1ccc(C)cc1	4.1%	/	/	/	-5.5%	/
CC(C)c1ccc(C(=O)N/N=C/c2cccc(Cl)c2Cl)cc1	4.8%	?	?	-3.6%	8.49µM*	0.0%
O=C(O)c1ccccc1Nc1ccc([N+](=O)[O-])cc1	7.08µM*	?	19.5%	?	?	-1.8%
O=C1NC2(C=Cc3c(ccc4ccccc34)O2)Oc2ccccc21 (stereo not given)	-4.6%	28.4%	?	?	6.01µM*	15.4%
Cc1ccc2c(c1)c(=O)c1ccccc1n2CCCC(=O)Nc1ccc(C)c(F)c1	-61.3%	/	/	/	-14.1%	/
O=C(CCl)N(C/C=C/c1ccccc1)c1ccc2c(c1)OCCO2	-16.5%	-44.8%	-37.6%	-9.6%	23.9µM*	10.8%
Cc1ccc(CN/C=C/C(=O)c2ccc(Br)cc2)cc1	17.4%	20.3%	20.1%	24.4%	16.9µM*	5.2%
Cc1cc(C)c(C#N)c(SCc2ccc(F)cc2)n1	-3.6%	?	-8.8%	-4.9%	-3.9%	-3.3%
N/C(=N\OC(=O)Cc1ccccc1)c1ccccc1Cl	9.3%	25.6%	12.9%	15.6%	?	10.4%
COc1ccc(CCNC(=O)Cc2c(C)c3c(cc(C)c4c(C)coc43)oc2=O)cc1	9.7%	/	/	/	-1.3%	/
Cc1ccc2nc(Nc3nc(=O)c4ccccc4n3C)nc(C)c2c1	5.4%	11.1%	9.6%	4.6%	2.13µM*	-3.7%
COC(=O)c1ccc(CSC2=NCCS2)cc1	17.8µM*	?	?	?	?	?
COc1ccc(CCNC(=O)CN(c2ccccc2)S(=O)(=O)N(C)C)cc1	-5.4%	/	/	/	-2.8%	/
Cc1cccc(C)c1OCc1nc2c3cnn(-c4cccc(F)c4)c3ncn2n1	2.3%	/	/	/	1.3%	/
COc1ccc(NC(=O)Nc2ccc(F)c(Cl)c2)cc1	14.1µM*	2.82µM*	3.55µM*	15.3%	?	3.6%
O=C(Nc1ccccc1F)c1ccc(COc2ccc(Cl)cc2Cl)o1	12.6µM*	0.1%	-0.8%	-7.3%	?	-3.4%
Fc1ccc(-n2nnc(-c3ccccc3Br)n2)cc1	/	-0.2%	-0.1%	-24.4%	4.3%	-4.2%
CCCOc1ccc(C(=O)Nc2ccc(S(=O)(=O)Nc3cc(C)nc(C)n3)cc2)cc1	/	-0.7%	0.9%	-2.1%	15.1µM*	-4.3%

High-throughput results: PubChem, National Center for Advancing Translational Sciences (NCATS)
